Laboratory results taken from PubChem BioAssay (Tox21).
Results filed as inconclusive are left out. A call without a number means that no potency is given here. Calls of active or inactive are those of the source. The call rests on the fitted dose curve.

Each compound was assayed against Beta-2 adrenergic receptor (Homo sapiens) (UniProt P07550) (assay: Adrenergic beta2 receptor (ADRB2) small molecule antagonists, cell-based qHTS assay (AID 1963592; further: nearly all actives have a fitted effect of over 50% in size)). Details: CHO-ADRB2 cells, isoproterenol-stimulated cAMP HTRF ratio, 0.5 h; series mostly up to 92.4 µM.
Sequence of Beta-2 adrenergic receptor (Homo sapiens) (P07550 whole entry, looked up): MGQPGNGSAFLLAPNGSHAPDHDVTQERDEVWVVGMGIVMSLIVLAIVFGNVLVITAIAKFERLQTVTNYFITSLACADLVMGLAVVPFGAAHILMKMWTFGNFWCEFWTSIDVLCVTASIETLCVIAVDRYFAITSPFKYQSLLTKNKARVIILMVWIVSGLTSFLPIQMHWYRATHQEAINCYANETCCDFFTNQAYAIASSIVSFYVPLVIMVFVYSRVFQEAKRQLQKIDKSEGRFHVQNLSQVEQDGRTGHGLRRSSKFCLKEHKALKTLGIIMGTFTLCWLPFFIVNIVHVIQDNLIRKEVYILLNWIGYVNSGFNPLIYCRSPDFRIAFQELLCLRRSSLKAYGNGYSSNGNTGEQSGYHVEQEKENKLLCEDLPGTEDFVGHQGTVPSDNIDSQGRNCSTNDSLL
Text: U.S. Tox21 Program National Center for Advancing Translational Sciences [NCATS] Division of Preclinical Innovation [DPI] U.S. Environmental Protection Agency [EPA] National Institutes of Environmental Health Sciences [NIEHS] National Toxicology Program [NTP] U.S. Food and Drug Administration [FDA] Tox21 Assay Overview: Beta adrenergic receptors (Beta-ARs) belong to the G-protein coupled receptor (GPCR) superfamily, includes three subtypes - beta1, beta2, and beta3. Beta1-AR is the predominant receptor subtype expressed in the heart, and beta2-AR is expressed in the kidney, lung, blood vessel and in the heart, and beta3 is found in the adipocytes. Beta1 and 2 ARs couple to Gs protein and elevate cyclic adenosine mono phosphate (cAMP), which activates protein kinase A and leads to the downstream signaling responsible for the physiological actions. Beta-AR agonists or antagonists are the most prescribed therapeutic agents for heart failure and asthma, and these were one of the first target receptors for the rational drug design. Tox21 10K compound library was screened using the cAMP-Gs dynamic assay (Cisbio Bioassays, Shelton, CT) to identify agonists/antagonists of the Gs-coupled human adrenergic, beta2 receptor (ADRB2) in the CHO-ADRB2 cell line (Codex BioSolutions, Inc. Gaithersburg, MD), which stably over-expresses ADRB2. The principle of cAMP-Gs dynamic assay is based on HTRF technology, which facilitates the fluorescence resonance energy transfer (FRET) between donor Europium cryptate and acceptor d2-labeled cAMP. The cAMP generated within cells competes with the red acceptor, d2-labled cAMP, for binding to the monoclonal anti-cAMP-cryptate (Europium donor). An increase in intracellular cAMP leads to the disruption of FRET signal, and the signal is inversely proportional to the cAMP concentration. Propranolol HCl (Sigma-Aldrich, St. Louis, MO) was used as a positive control in the screening.
Tox21 Assay Protocol Summary: CHO-ADRB2 cells were dispensed at 1,000/well in 4uL assay medium into white/solid 1536-well plates (Greiner Bio-One North America Inc., Monroe, NC) using a Multidrop Combi dispenser (ThermoFisher Scientific, Waltham, MA). The assay plates were incubated at 37C and 5% CO2 for an overnight (18-20hr). Then positive control and test compounds dissolved in DMSO were transferred to the assay plates at 23nL using a Pintool station (Wako, San Diego, CA). Following the compound and positive control transfer, 1uL agonist-stimulation mix containing 1nM Isoproterenol HCl, 100uM IBMX and 25uM Ro-20-1724 was added to each well of the assay plates using BioRAPTR Flying Reagent Dispenser (FRD, Beckman Coulter, Brea, CA). The assay plates were incubated at room temperature for 0.5hr. Then 2.5ul each d2-labled cAMP and anti-cAMP-cryptate solutions were added separately to each well of the assay plates using an FRD and the assay plates were incubated at room temperature for 1hr. The fluorescence signal was measured at two different wavelengths (665nm and 615nm) using an Envision plate reader (Perkin Elmer, Shelton, CT). Data were expressed as the ratio of 665 nm/615 nm.

Row | SMILES | Potency
1 | Nc1ccc(N)cc1 | inactive
2 | O=P1(NCCCl)OCCCN1CCCl (stereo not given) | inactive
3 | C[C@H]1CCCC(=O)CCC/C=C/c2cc(O)cc(O)c2C(=O)O1 | inactive
4 | CCCCCCCCCCCCCCCC[n+]1ccccc1 | inactive
5 | COCC(=O)N(c1c(C)cccc1C)C(C)C(=O)OC (stereo not given) | inactive
6 | CCOC(=O)CP(=O)(OCC)OCC | inactive
7 | CCCCCCCCn1cc[n+](C)c1 | inactive
8 | O=[N+]([O-])CCO | inactive
9 | CN(C)CCc1c[nH]c2cccc(OP(=O)(O)O)c12 | inactive
10 | Cn1c(-c2ccccc2)cc(-c2ccccc2)[n+]1C | inactive
11 | COC(=O)[C@@H](N)CCCN/C(N)=N/[N+](=O)[O-] | inactive
12 | O=C(Cl)OCc1ccccc1 | inactive
13 | Nc1ccc(Br)cc1 | inactive
14 | CN(N=O)c1ccccc1 | inactive
15 | COc1nc(C)nc(NC(=O)NS(=O)(=O)c2ccccc2Cl)n1 | inactive
16 | NC1(c2ccccc2)CCCCC1 | inactive
17 | NCc1cccnc1 | inactive
18 | C=C1CC[C@@]2(O)[C@H]3Cc4ccc(O)c5c4[C@@]2(CCN3CC2CC2)[C@H]1O5 | inactive
19 | C[C@]12C=CC3=C4CCC(=O)C=C4CC[C@H]3[C@@H]1CC[C@@H]2O | inactive
20 | N#Cc1c(Cl)c(Cl)c(Cl)c(C#N)c1Cl | inactive

Row | SMILES | Potency
21 | CC(C)C1(C)N=C(c2nc3ccccc3cc2C(=O)O)NC1=O (stereo not given) | inactive
22 | CSc1nnc(C(C)(C)C)c(=O)n1N | inactive
23 | Cc1cccc(C#N)c1 | inactive
24 | NC(=S)c1c(Cl)cccc1Cl | inactive
25 | CC(C)C1(C)N=C(c2ncccc2C(=O)O)NC1=O (stereo not given) | inactive
26 | OCCOCCO | inactive
27 | FC(F)(F)c1ccc(Cl)cc1 | inactive
28 | NNC(=O)c1ccccc1 | inactive
29 | ClC(Cl)c1ccccc1 | inactive
30 | c1ccc(N=Nc2ccccc2)cc1 | inactive
31 | O=[N+]([O-])c1ccc([As](=O)(O)O)cc1 | inactive
32 | N#CC(Cl)Cl | inactive
33 | CCCC(C)(COC(N)=O)COC(N)=O | inactive
34 | O=C(O)C(Cl)Br (stereo not given) | inactive
35 | O=Cc1ccco1 | inactive
36 | CNC(=O)O/N=C/C(C)(C)S(C)=O (stereo not given) | inactive
37 | O=C(NC(=O)c1ccccc1Cl)Nc1ccc(OC(F)(F)F)cc1 | inactive
38 | CCCCCCCCOC(=O)c1ccccc1C(=O)OCCCCCCCC | inactive
39 | CCCCCCC#N | inactive
40 | CCOC(=O)C1(c2ccccc2)CCN(CCC(C#N)(c2ccccc2)c2ccccc2)CC1 | inactive
